Inconclusive results are not listed. A call without a number means that no potency is given here. Values without a mark were called inactive. Calls of active or inactive are those of the source. Calls follow the shape of the dose curve; as a rule, active = well fitted inhibition curve with a large enough effect; inconclusive = small, poorly fitted or top-dose-only effect; inactive = no such curve, though single readings can be large or run the other way. Where a SMILES comes first, the peptide text is derived from it. The star is where a group is joined. βNA = c1ccc2cc(N*)ccc2c1; Cbz = O=C(OCc1ccccc1)*
Columns and labels:
[1] = test system: Zika virus NS2B-NS3 protease (unlinked complex); test: Primary screen GU Rhodamine qHTS for Zika virus inhibitors: Unlinked NS2B-NS3 protease assay (AID 1347159); also: nearly all actives have a fitted effect of over 60% in size
Outline: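 Noncovalent NS2B hydrophilic domain–NS3 protease domain complex (25 nM) preincubated 15 min at room temperature with compounds (up to 114 microM) in 10 mM Tris-HCl pH 8.0, 0.01% Tween 20; 1.5 microM Rhodamine110 substrate added, fluorescence change over 15 min fitted to Hill equation.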

[2] = test system: Zika virus NS2B-NS3 protease (linked construct); test: Primary screen NINDS Rhodamine qHTS for Zika virus inhibitors (AID 1347160); also: nearly all actives have a fitted effect of over 55% in size
Outline: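 Purified linked NS2B-NS3 protease (NS2B hydrophilic domain joined to NS3 protease by flexible linker), 25 nM in 10 mM Tris-HCl pH 8.0, 0.01% Tween 20. Compounds titrated, 15 min preincubation at room temperature; 1.5 microM Rhodamine110 substrate, FITC fluorescence change over 15 min.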
Potency is read from the fitted curve at half-maximal effect.

| Compound | Potency [1] | Potency [2] | activity change, negative = inhibition [1] |
| --- | --- | --- | --- |
| CC(C)CC(NC(=O)OCc1ccccc1)C(=O)NC(CC(C)C)C(=O)NC(CCC(=O)O)C(=O)Nc1ccc2ccccc2c1 (stereo not drawn) (Cbz-Leu-Leu-Glu-βNA; configuration not given here) | 11.2 µM (active) | 11.2 µM (active) | – |
| Cc1cc(Cn2cnc3c2CC(C(=O)O)N(C(=O)C(c2ccccc2)c2ccccc2)C3)ccc1N(C)C (stereo not drawn) | inactive | inactive | – |
| Cc1onc(-c2c(Cl)cccc2Cl)c1CC(=O)NCc1ccc(OCC(F)(F)F)nc1 | inactive | inactive | – |
| CC(=O)OC(C)(C)/C=C/C(=O)[C@](C)(O)C1[C@H](O)C[C@@]2(C)[C@@H]3CC=C4[C@@H](C[C@H](O[C@@H]5O[C@H](CO)[C@@H](O)[C@H](O)[C@H]5O)C(=O)C4(C)C)[C@]3(C)C(=O)C[C@]12C (stereo partly drawn) | inactive | inactive | – |
| CC1=CCC2C(C)(C)CCCC2(C)C1CC12OC1C(O)C(CO)=CC2O (stereo not drawn) | inactive | inactive | – |
| COc1ccc(N2CCN(CCCNC(=O)Cn3c(=O)c4cccn4c4c(C)ccnc43)CC2)cc1 | inactive | inactive | – |
| C[C@]1(OC(=O)/C=C\c2ccc(O)cc2)C[C@@H](O)[C@]2(O)C=CO[C@@H](O[C@@H]3O[C@H](CO)[C@@H](O)[C@H](O)[C@H]3O)C12 (stereo partly drawn) | inactive | inactive | – |
| CC(=O)c1ccc(O[C@@H]2O[C@H](CO[C@@H]3OC[C@@H](O)[C@H](O)[C@H]3O)[C@@H](O)[C@H](O)[C@H]2O)cc1 | inactive | inactive | – |
| Cc1nc2cc(-c3cc(F)cc(C#N)c3)ccc2s1 | inactive | inactive | – |
| CC1(C)C2CC[C@@]34CC(CC[C@H]3[C@]2(C)CC[C@@H]1O[C@@H]1O[C@H](CO)[C@@H](O)[C@H](O)[C@H]1O)[C@](C)(O)C4 (stereo partly drawn) | inactive | inactive | – |
| COC(=O)C1=CO[C@@H](O[C@@H]2O[C@H](CO)[C@@H](O)[C@H](O)[C@H]2O)[C@@H]2[C@@H](C)[C@@H](OC(=O)/C=C/c3ccccc3)[C@@H](O)[C@H]12 | inactive | inactive | – |
| CC1=CC(=O)[C@]2(O[C@@H]3O[C@@H](C)[C@H](O)[C@@H](O)[C@H]3O)C=CO[C@@H](O[C@@H]3O[C@H](CO)[C@@H](O)[C@H](O)[C@H]3O)[C@H]12 | inactive | inactive | – |
| Cc1ccc(Nc2nnc(-c3ccc([N+](=O)[O-])cc3)o2)cc1Cl | inactive | inactive | – |
| C=CC(C)(CCC=C(C)C)O[C@@H]1O[C@H](CO)[C@@H](O)[C@H](O)[C@H]1O (stereo partly drawn) | inactive | inactive | – |
| CCOC(=O)COc1ccc2c(c1)C[C@@H](NC[C@H](O)c1cccc(Cl)c1)CC2 | inactive | inactive | – |
| N#Cc1cc(-c2n[nH]c(-c3ccncc3)n2)ccn1 | inactive | inactive | – |
| CC1(C)CC[C@]2(C(=O)O)CC[C@]3(C)C(=CCC4[C@@]5(C)C[C@@H](O)[C@H](O)[C@@](C)(CO)C5[C@H](O)C[C@]43C)[C@@H]2C1 (stereo partly drawn) | inactive | inactive | – |
| C[C@@H]1O[C@@H](O[C@H]2[C@H](OC(=O)[C@]34CCC(C)(C)C[C@H]3C3=CCC5[C@@]6(C)C[C@@H](O)[C@@H](O)[C@@](C)(CO)C6[C@H](O)C[C@@]5(C)[C@]3(C)CC4)OC[C@H](O)[C@@H]2O)[C@H](O)[C@H](O)[C@H]1O[C@@H]1OC[C@@H](O)[C@H](O[C@H]2O[C@H](C)[C@@H](O)[C@H](O)[C@@H]2O)[C@H]1O (stereo partly drawn) | inactive | inactive | – |
| COc1cccc2c1c(O)c(C(=O)N(C)c1ccc(C(F)(F)F)cc1)c(=O)n2C | inactive | inactive | – |
| CC1=CC[C@@]2(C)CC[C@@](O)(C(C)C)[C@@H]2[C@@H](O)C1 | inactive | inactive | – |
| C[C@@H]1C(=O)O[C@H]2[C@H]1CC[C@@]1(C)C(=O)C=C[C@@](C)(O)[C@H]21 | inactive | inactive | – |
| CC(C)C1(O)NC(=O)C(CC2(O)c3ccccc3N3C(=O)C(C)(C)NC32)n2c1nc1ccccc1c2=O (stereo not drawn) | inactive | inactive | – |
| CC1(C)CC[C@]2(C(=O)O[C@@H]3O[C@H](CO[C@@H]4O[C@H](CO[C@@H]5O[C@H](CO)[C@H](O)[C@H](O)[C@H]5O)[C@@H](O)[C@H](O)[C@H]4O)[C@@H](O)[C@H](O[C@@H]4O[C@H](CO)[C@@H](O)[C@H](O)[C@H]4O)[C@H]3O)[C@H](O)C[C@]3(C)C(=CCC4[C@@]5(C)CC[C@H](O[C@@H]6OC[C@@H](O)[C@H](O)[C@H]6O)[C@@](C)(C(=O)O)C5CC[C@]43C)[C@@H]2C1 (stereo partly drawn) | – | inactive | 8.5% [at 19.1 µM] |
| COc1cc(/C=C/C(=O)OCC2OC(OC3(CO)OC(CO)C(O)C3O)C(O)C(O)C2O)ccc1O (stereo not drawn) | inactive | inactive | – |
| C/C=C/C=C/[C@@H]1O[C@](O)([C@H](CC)C(=O)NC/C=C/C=C(\C)[C@@H](OC)[C@@H](C)[C@@H]2O[C@H](/C=C/C=C/C=C(\C)C(=O)c3c(O)ccn(C)c3=O)[C@H](O)[C@@H]2O)[C@H](O)[C@H](O)C1(C)C | inactive | inactive | – |
| CC(C)C1C(OC(=O)/C=C/c2ccccc2)CC2(C)OC2CCC2(C)OC2C1O (stereo not drawn) | inactive | inactive | – |
| C/C=C1/CC2C(=O)Nc3cc(O)c(OC)cc3C(=O)N2C1 (stereo not drawn) | inactive | inactive | – |
| OCC1=C[C@@H](O)[C@@H]2C=CO[C@@H](O[C@@H]3O[C@H](CO)[C@@H](O)[C@H](O)[C@H]3O)[C@H]12 | inactive | inactive | – |
| CC(=O)OC[C@@]12C(=O)C[C@@H](C)[C@]3(C[C@@H](c4ccoc4)OC3=O)[C@H]1CC[C@H](OC(C)=O)[C@]21CO1 | inactive | inactive | – |

From PubChem BioAssay (NCATS)
